Experimental data as given in PubChem BioAssay (Tox21).
Where “and” joins values, the source holds several entries; their conditions need not be identical. Identical values can stand only once. Results filed as inconclusive are left out. Entries that show only a call come without a potency. Calls of active or inactive are those of the source. Calls come from the whole dose curve; as a rule, active = well fitted cell-killing curve with a large enough effect in the repeat runs; inconclusive = weak or mixed curves, or effect the other way; inactive = flat fitted curve, though single readings scatter.

Experiment: qHTS RealTime-Glo MT Cell Viability Assay in HEK293 cells - 32 hour (AID 1224868); note: nearly all actives have a fitted effect of over 50% in size
Conditions: RealTime-Glo luminescence; series mostly up to 76.8 µM
From the text: National Center for Advancing Translational Sciences [NCATS]
NIH Chemical Genomics Center [NCGC]
U.S. Environmental Protection Agency [EPA]
National Institutes of Environmental Health Sciences [NIEHS]
National Toxicology Program [NTP]
U.S. Food and Drug Administration [FDA]
Measure of cell viability is critical in the cell-base assay. Analysis of cell viability is necessary for the characterization of cell responses to cytotoxic drugs and environmental stress. A RealTime-Glo MT Cell Viability Assay to monitor cell viability in real time of continues cell culture during 40 hours of compound treatment was used to screen Tox21 10K library compounds in Hek293 cells. The RealTime-Glo MT Cell Viability Assay is a nonlytic, homogeneous, bioluminescent method to measure cell viability in real time using a simple, plate-based method. The assay involves adding NanoLuc luciferase and a cell-permeant prosubstrate to cells in culture. Viable cells reduce the proprietary prosubstrate to generate a substrate for NanoLuc luciferase. This substrate diffuses from cells into the surrounding culture medium, where it is rapidly used by the NanoLuc Enzyme to produce a luminescent signal. The signal correlates with the number of viable cells, making the assay well suited for cytotoxicity studies.
Tox21 Assay Protocol Summary:
The mixture of Hek293 cell suspension and reagents were dispensed at 600cells/6 ul/well in 1536-well tissue culture treated black solid bottom plates using a Multidrop dispenser. After the assay plates were incubated at a 37 C/5% CO2 incubator for 5 hours, 23 nL of compounds dissolved in DMSO, positive and negative controls was transferred to the assay plate by a pintool work station. The plates were incubated at 37 C for 40 hours. The luminescence intensity were measured at 0h, 8h, 16h, 24h, 32h and 40h time points using ViewLux plate reader during compound treatment.
Potency is the fitted concentration of half-maximal effect.

Row | Structure (SMILES) | Potency
1 | O=Cc1ccccc1C=O | inactive
2 | CC/C(=C(/CC)c1ccc(O)cc1)c1ccc(O)cc1 | 10.9 µM (active) and 27.5 µM (active)
3 | CC1(C)OC(=O)NC1=O | inactive
4 | O=C(O)CCCCCCCCCCCC(=O)O | inactive
5 | Nc1cc(Cl)c(N)c(Cl)c1 | inactive
6 | COc1ccc(C(=O)c2ccccc2O)c(O)c1 | inactive
7 | CN(C)CCCN1c2ccccc2Sc2ccc(Cl)cc21 | 24.5 µM (active) and 23.9 µM (active)
8 | CCCCCCCC/C=C\CCCCCCCC(=O)O | inactive
9 | C=CCCCCCCCCCC | inactive
10 | NCCOCCO | inactive
11 | Cc1ccc(N)c([N+](=O)[O-])c1 | inactive
12 | COC(=O)CC(=O)OC | inactive
13 | CN1CCOCC1 | inactive
14 | Nc1ccc(O)c(N)c1 | inactive
15 | O=C(O)c1ccc(O)cc1 | inactive
16 | CCC(=O)O[C@H]1[C@H](O[C@@H]2[C@@H](C)[C@H](O[C@H]3C[C@@](C)(OC)[C@@H](O)[C@H](C)O3)[C@@H](C)C(=O)O[C@H](CC)[C@@](C)(O)[C@H](O)[C@@H](C)C(=O)[C@H](C)C[C@@]2(C)O)O[C@H](C)C[C@@H]1N(C)C | inactive
17 | C=C[C@@]1(C)CC(=O)[C@]2(O)[C@@]3(C)[C@@H](O)CCC(C)(C)[C@@H]3[C@H](O)[C@H](OC(C)=O)[C@@]2(C)O1 | inactive
18 | Oc1c(Cl)ccc(Cl)c1Cl | inactive
19 | CCOC(=O)C(C)Oc1ccc(Oc2cnc3cc(Cl)ccc3n2)cc1 (stereo not given) | 39.9 µM (active)
20 | CC(=O)Oc1ccc(C(c2ccc(OC(C)=O)cc2)c2ccccn2)cc1 | inactive

Row | Structure (SMILES) | Potency
21 | Nc1ccc2c(c1)C(=O)c1ccccc1C2=O | inactive
22 | c1ccc2c(c1)ccc1cc3c(ccc4ccccc43)cc12 | inactive
23 | C=CCNCC=C | inactive
24 | Cc1ccc(/C(=C\CN2CCCC2)c2ccccn2)cc1 | inactive
25 | CC(C)[C@@H]1CC[C@@H](C)CC1=O | inactive
26 | COC(=O)C(C)Oc1ccc(Oc2ncc(C(F)(F)F)cc2Cl)cc1 (stereo not given) | inactive
27 | Cc1ccc(C)c(O)c1 | inactive
28 | CC(=O)OC(C)C | inactive
29 | COc1ccc(-c2coc3cc(O)cc(O)c3c2=O)cc1 | 44 µM (active) and 49 µM (active)
30 | CC(C)=CCO | inactive
31 | c1ccc2cc3ccccc3cc2c1 | inactive
32 | C1COCCN1 | inactive
33 | CCCCCCCCCCCCO | inactive
34 | O=C(CCCN1CCC(O)(c2ccc(Cl)cc2)CC1)c1ccc(F)cc1 | 17.4 µM (active) and 8.49 µM (active)
35 | Brc1nc2ccccc2s1 | inactive
36 | CC(=O)Oc1c(C)c(C)c2c(c1C)CC[C@@](C)(CCC[C@H](C)CCC[C@H](C)CCCC(C)C)O2 | inactive
37 | FC(F)(F)C(Cl)Br (stereo not given) | inactive
38 | CC(C)(Oc1ccc(Cl)cc1)C(=O)O | inactive
39 | CC[C@]12CCCN3CCc4c(n(c5ccccc45)[C@@](O)(C(=O)OC)C1)[C@@H]32 | inactive
40 | O=C1CCc2ccccc2O1 | inactive
